The results in this text go back to PubChem BioAssay AID748 (Sanford-Burnham Center for Chemical Genomics, 2007).

Among all 96,000 compounds or so, about 100 (0.1%) were called active.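 The calls were made as follows: active = displacement above 50% at 20 µM plus a fluorescence interference ratio under 1.5; inactive = the rest.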 The full list was thinned out, with actives kept by preference. Measured potencies and affinities stand elsewhere.

For this assay, the target named is Bcl-2-like protein 10 (Homo sapiens) (UniProt Q9HD36). Description: Bcl-B/TR3 peptide binding disruption – biochemical, fluorescence polarization, FITC-TR3 peptide, selectivity assay for Bfl-1 inhibitor project, primary screen (AID 748).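 Also: plate controls were wells without compound for no effect and wells lacking Bcl-B protein for full effect.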 Particulars: FP displacement of FITC-TR3 peptide from Bcl-B; at 20 µM; active compounds read high. For orientation: Polarisation of emitted light reports the rotation of a fluorescent probe.
In the case of `ClC1=CCC2CN(CCN3CCCCC3)CC2C1` (stereo not given), the displacement was 67.7% (active). With `CCC(=NCC1CCCO1)c1c(O)n(-c2ccc(Cl)cc2)c(=O)[nH]c1=O` (stereo not given), the displacement is -1.5% (inactive). Regarding `O=C1OCCN1P(=O)(c1ccccc1)c1ccccc1`, the displacement was -1.2% (inactive).

For `O=c1cccc2n1CC1CC2CN(C(c2ccccc2)c2sc3ncnn3c2O)C1` (stereo not given), the displacement was -0.3% (inactive). Take `COc1ccc(C(=O)C2(C)N(O)C(C)C(c3cccs3)=[N+]2[O-])cc1` (stereo not given): the displacement is -5.6% (inactive).
